Assay results published in PubChem BioAssay AID1240 (Sanford-Burnham Center for Chemical Genomics, 2008).
In all, about 50,000 compounds went through this assay and about 800 (1.6%) showed an effect of 50% or more. The sample as a whole holds a higher share of strong results than the screen did.

These compounds were tested against Bcl-2-like protein 10 (Homo sapiens) (UniProt Q9HD36) (assay: Phenotype converters, Bcl-B/TR3 peptide binding displacement, primary biochemical FP (AID 1240;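 note: 0% = Bcl-B with tracer peptide and DMSO and 100% = tracer peptide lacking Bcl-B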)). Settings: GST-Bcl-B / FITC-TR3 peptide fluorescence polarization; stronger effect = higher value; compound at 3.75 mg/L.
Chain of Bcl-2-like protein 10 (Homo sapiens) (Q9HD36 whole entry, looked up): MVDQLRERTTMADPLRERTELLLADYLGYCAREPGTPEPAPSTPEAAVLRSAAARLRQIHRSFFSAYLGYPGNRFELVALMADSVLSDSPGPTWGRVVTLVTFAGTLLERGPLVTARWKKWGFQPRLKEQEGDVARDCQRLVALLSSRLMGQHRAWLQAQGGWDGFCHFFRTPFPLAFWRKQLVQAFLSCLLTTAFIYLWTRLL

| SMILES | displacement [%] |
| --- | --- |
| Cc1cccc(N2C(=O)c3cccc4c(N5CCCCC5)ccc(c34)C2=O)c1 | 15.5 |
| N#Cc1c(-c2ccc(Br)cc2)cc(-c2ccco2)c(C#N)c1N | 76.9 |
| Oc1ccccc1C=Nc1ccc2c(c1)ncn2-c1ccccc1 | 15.5 |
| CCOC(=O)C1=C(N)Oc2c(ccc3ccccc23)C1c1ccc(OC)cc1 (stereo unspecified) | 108 |
| CC(=O)Nc1cccc(NC(=O)c2cccc(I)c2)c1 | -1.5 |
| Cc1ccc(C2/C(=C(\O)c3ccccc3)C(=O)C(=O)N2c2nncs2)cc1 (stereo unspecified) | 11.3 |
| CC(=O)N(c1ccccc1)c1c(F)c(F)c(F)c(F)c1F | -8.8 |
| Cc1cc([N+](=O)[O-])ccc1-c1ccc(C(=O)Nc2ccc(Cl)cn2)o1 | 50.1 |
| CC(=O)n1cc(/C=C2\N=C(c3ccccc3F)OC2=O)c2ccccc21 | 7.6 |
| CC(C)(C)c1cc(/C=N/Nc2nnc3c(n2)[nH]c2ccccc23)cc(C(C)(C)C)c1O | 4.8 |
| N#Cc1c(NCc2ccccc2)ccnc1SCc1ccccc1 | -4.8 |
| Cc1cccc(N2C(=O)S/C(=C/c3ccc(N(C)C)cc3)C2=O)c1 | 95.7 |
| COC(=O)c1ccc(NC(=O)c2ccoc2C)cc1 | -2.7 |
| CCOc1ccc(C(=O)NCc2cccs2)cc1OCC | -0.9 |
| O=C(Nc1ccc(O)c(-c2nc3ccccc3o2)c1)c1cc2ccccc2o1 | -10.8 |
| O=C(O)c1ccc(Cl)c(S(=O)(=O)N2CCCC2)c1 | 5.8 |
| COc1ccc(COCC(O)CN2CC(C)OC(C)C2)cc1OC (stereo unspecified) | 4 |
| CCN(CC)c1ccc(N2C(=O)/C(=C/C=C/c3ccccc3)SC2=S)cc1 | -4.2 |
| COc1ccc(C(=O)Nc2sc3c(c2C#N)CCCCC3)cc1 | -3.4 |
| O=C1NCC(c2ccccc2)C1C(=O)N/N=C\c1cc([N+](=O)[O-])cc(Br)c1O (stereo unspecified) | 5.6 |
| Cc1ccc(/C(O)=C/c2nc3ccccc3oc2=O)o1 | 116 |
| O=C(c1cccc(I)c1)N1CCN(c2ccccn2)CC1 | 6.9 |
| CC(C)=N/N=C1/NC(=O)C(CC(=O)Nc2ccc(C)cc2C)S1 (stereo unspecified) | -0.5 |
| CCOc1cc(/C=C2/C=C(c3ccc(OC)cc3)OC2=O)cc(I)c1OC | -6 |
| CC(=O)c1cc2c(N)c(C(=O)c3ccc(Br)cc3)sc2nc1C | 10.1 |
| CCOC(=O)c1c(NC(=O)c2cc(OCC)c(OCC)c(OCC)c2)sc(C)c1C | -6.2 |

| SMILES | displacement [%] |
| --- | --- |
| CCOC(=O)C(=C/C=C/c1ccccc1)C(=O)OCC | -2.3 |
| O=C(Cn1c(-c2ccccc2)c[n+]2ccsc12)c1ccc([N+](=O)[O-])cc1 | 13.8 |
| Cc1no[n+]([O-])c1COc1ccc(/C=C2\NC(=S)NC2=O)cc1 | -73.2 |
| Nn1c(Nc2ccccc2)nc2ccccc2c1=O | -15.5 |
| CCN1C(=O)c2cccc3c(NC(=O)c4ccc(S(=O)(=O)N5CCCCCC5)cc4)ccc1c23 | 88.2 |
| COc1ccc(CN=Cc2c(O)n(-c3ccc(Cl)cc3)c(=O)[nH]c2=O)cc1 | -6.6 |
| Nc1c(Cc2ccccc2)ccc2c1C(=O)c1ccccc1C2=O | 10.3 |
| O=C(NN1C(=O)/C(=C\c2ccccn2)SC1=S)c1ccccc1 | -15.1 |
| COC(=O)c1ccccc1NC(=O)c1cnn2c(C(F)(F)F)cc(-c3ccccc3)nc12 | 11.9 |
| COc1cccc(N2C(=O)C(=O)/C(=C(\O)c3ccccc3)C2c2ccc([N+](=O)[O-])cc2)c1 (stereo unspecified) | 4.1 |
| O=C1/C(=C\c2cccc(Br)c2)SC(=S)N1c1cccc(C(F)(F)F)c1 | 18.2 |
| Cc1cccc(N2C(=O)S/C(=C\c3ccccc3)C2=O)c1 | 12.3 |
| O=C(/C=C/c1ccccc1)Nc1ccc(O)c(-c2nc3ccccc3o2)c1 | -3.2 |
| CCOC(=O)C1=C(C)N=c2s/c(=C\C=C\c3ccccc3)c(=O)n2C1c1ccc(OC(C)=O)cc1 (stereo unspecified) | 16.9 |
| O=C(Nc1ccccc1I)C1CC(=O)N(c2ccc(Br)cc2)C1 (stereo unspecified) | -26 |
| COc1cc(/C=C2\SC(=S)N(C)C2=O)cc(Br)c1O | -47.9 |
| O=C(CCCN1C(=O)/C(=C/c2ccccc2)SC1=S)Nc1ccccc1C(=O)O | 2 |
| O=C1OC(c2cccc(F)c2)=N/C1=C\c1ccc(F)cc1 | -2.2 |
| O=C1c2ccccc2C(=O)N1CCc1nc2ccccc2c(=O)n1-c1ccc(Br)cn1 | -10.3 |
| Cc1[nH]c2ccccc2c1/C=C/c1nc2ccccc2c(=O)n1Cc1ccccc1 | -5.8 |
| O=C(Nc1ccccc1[N+](=O)[O-])c1ccccc1Cl | 8.4 |
| Cc1onc(-c2ccccc2Cl)c1C(=O)Nc1sc(C)c(C)c1C#N | 13.6 |
| COc1ccccc1N1C(=O)c2cccc3c(N(C)C)ccc(c23)C1=O | 42.1 |
| Cc1ccc(S(=O)(=O)/N=C(\c2ccccc2)N(C)C)cc1 | 13.2 |
| CC(C)CN1C(=O)/C(=C/c2cn(-c3ccccc3)nc2-c2cccs2)SC1=S | 34.6 |
| O=C(CCCN1C(=O)/C(=C/c2ccccc2)SC1=S)Nc1nccs1 | 11.2 |

| SMILES | displacement [%] |
| --- | --- |
| CC(=O)C12CCCCC1CC1C3CC(C)[C@@]4(O)CC(O)CCC4(C)C3CCC12C (stereo partly specified) | 0 |
| CCOc1ccccc1/C=C1\C(=O)NC(=O)N(c2ccc(Br)c(C)c2)C1=O | -7.9 |
| CC(=O)NCCN=Cc1c(O)[nH]c2ccccc12 | 14 |
| COc1cc(/C=C(/C#N)c2nc3ccccc3[nH]2)c([N+](=O)[O-])cc1OCCC(C)C | 69.6 |
| CCOc1cc(/C=C(\C#N)c2nc3ccccc3s2)ccc1O | 0 |
| Cc1cccc(NC(=O)c2cc3c(ccc4ccccc43)oc2=O)n1 | -7 |
| CCCC1=NN2C(=N)/C(=C/c3ccc(-c4ccc([N+](=O)[O-])cc4C)o3)C(=O)N=C2S1 | 140 |
| CCN1CCN(CC(O)CN2CCn3c4c(c5cc(C)ccc53)CCCC42)CC1 (stereo unspecified) | 24.7 |
| CCOc1ccc(/C=C2/SC(=S)N(CN3CCOCC3)C2=O)cc1 | 8.8 |
| O=C1/C(=C\c2ccc(-c3ccccc3Cl)o2)SC(=S)N1Cc1ccccc1 | 10 |
| CC(=O)Oc1ccc2c(C)cc(=O)oc2c1C | -10.7 |
| O=C(Nc1nc(-c2ccc([N+](=O)[O-])cc2)cs1)c1ccccc1F | 113 |
| COc1ccc(C(=O)Nc2ccc(Br)cn2)cc1OC | 5.1 |
| Cc1ccc(OCCCN2CCN(C)CC2)c(C(C)(C)C)c1 | -8 |
| O=C(Nc1cccc(NC(=O)c2ccccc2Cl)c1)c1ccc(-c2ccc(Br)cc2)o1 | 57.3 |
| O=C(Oc1ccc(/C=N/NS(=O)(=O)c2ccc(Cl)cc2)cc1)c1ccco1 | 6.4 |
| Nc1cc(-c2ccc(Br)cc2)nn1Cc1ccc(Cl)cc1 | -1.3 |
| COC1C(C)=C(c2ccccc2F)C(=O)N1Cc1ccccc1 (stereo unspecified) | 14.3 |
| COc1ccc(/C=C(\C#N)c2ccc([N+](=O)[O-])cc2)c(OC)c1 | 110 |
| Cc1ccc([N+](=O)[O-])cc1NC(=O)CC1Sc2ccccc2NC1=O (stereo unspecified) | 3.4 |
| CSc1ccc(/C=C(/C#N)C(=O)Nc2cccc(Br)c2)cc1 | 80.3 |
| COc1ccccc1CC(=O)N1CCN(c2ccc([N+](=O)[O-])cc2)CC1 | 11.9 |
| Cc1cccc(NC(=O)C2C(C(=O)O)C3C=CC2C32CC2)c1 (stereo unspecified) | -1.1 |
| CCOC(=O)COc1ccc(/C=C2\C(=O)NC(=O)N(c3ccc(OC)cc3)C2=O)cc1OC | 0.6 |
| COc1ccc(CC(=O)Nc2cccc(NC(=O)c3cccc(Cl)c3)c2)cc1OC | -0.7 |
| COc1ccc(NC(=O)c2ccc(N(Cc3ccc(Cl)cc3)S(C)(=O)=O)cc2)c(OC)c1 | 26.7 |

| SMILES | displacement [%] |
| --- | --- |
| O=C(Nc1sc2c(c1C(=O)Nc1ccccn1)CCCCC2)c1ccccc1 | 95 |
| Cc1ccc(-c2cc(-c3ccncc3)c(C#N)c(N)c2C#N)cc1 | 21.2 |
| C=CCSc1nc(C)c2cc(OCC)ccc2n1 | 7.4 |
| COc1ccc(C)cc1NC(=O)c1cccnc1 | 20.4 |
| Cc1ccc(-c2ccc(C=C3C(=O)NC(=O)NC3=O)o2)c([N+](=O)[O-])c1 | 1.3 |
| C/C(=N\NC(=O)CCc1c(C)n[nH]c1C)c1ccc(N)cc1 | -4 |
| COC(=O)C1=C(C)N=c2s/c(=C\c3ccccc3Cl)c(=O)n2C1c1cccs1 (stereo unspecified) | 84.9 |
| COc1ccc2nc(NS(=O)(=O)c3ccc(Cl)cc3)c(Nc3ccc4[nH]c(=O)[nH]c4c3)nc2c1 | -2.9 |
| CCOc1cc(OCC)cc(C(=O)Nc2ccc(-c3nc4ncccc4o3)cc2)c1 | 0.6 |
| O=C1/C(=C/c2ccc(Br)o2)Sc2ccccc21 | 92.7 |
| COc1cccc(C2C(C(=O)Nc3ccccc3)=C(C)N=c3s/c(=C\c4cccs4)c(=O)n32)c1 (stereo unspecified) | 79.1 |
| Cc1ccc(/C=C(\C#N)c2nc(-c3ccc(C)c(C)c3)cs2)o1 | -25.1 |
| Cc1cc(C=C2C(=O)c3ccccc3C2=O)c(C)n1-c1cccc(Cl)c1 | 180 |
| N#C/C(=C\c1ccc(F)cc1)c1nn(CCO)c(N)c1C#N | -45.5 |
| N/C(=N\OC(=O)c1ccc(Br)cc1)c1ccc(Cl)cc1 | 2.2 |
| CCOC(=O)C1=C(C)N=c2s/c(=C\c3ccc(O)c(OC)c3)c(=O)n2C1c1cccc(OC)c1 (stereo unspecified) | -2.1 |
| O=c1oc2cc(OCc3c(F)c(F)c(F)c(F)c3F)ccc2cc1-c1ccc2ccccc2n1 | -49.7 |
| O=C1OC(c2ccc(F)cc2)=N/C1=C\c1ccc2c(c1)OCO2 | 15.9 |
| O=C1NC(=O)N(c2ccc(Cl)cc2)C(=O)/C1=C/c1ccc(O)c(Br)c1 | -8.4 |
| COc1ccc(/C=C2\N=C(c3ccccc3F)OC2=O)c(OC)c1 | 72.1 |
| O=C(NCCCc1ccccc1)C(F)(F)F | 85.1 |
| CCOC(=O)c1ccc(Nc2nc3nonc3nc2NC(C)C)cc1 | -7.1 |
| CCCC1=NN2C(=N)/C(=C/c3ccc(-c4ccc(Cl)cc4Cl)o3)C(=O)N=C2S1 | 74.7 |
